Assay results from PubChem BioAssay (EPA / NIEHS).
Records with an inconclusive call do not appear. The source made the active and inactive calls. Rule for the calls: active = hit-call score of the fitted dose curve at least 0.9, where 1 is the maximum; inconclusive = response in the unintended direction; inactive = score below 0.9.

Experiments:
[1] = read-out: HMG-CoA synthase (HMGCS2), HMGCS2 (gene 3158); assay: CLD_HMGCS2_6hr: CellzDirect (CLD) Gene Expression Assay for HMG-CoA synthase (HMGCS2) at 6 hours (AID 2283682);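 note: actives raise HMGCS2 transcript above the 0.2% DMSO vehicle baseline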
Procedure, shortened: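 Primary human hepatocytes dosed daily with fresh chemical, 0.2% DMSO vehicle; HMGCS2 mRNA measured at 6 h by qNPA chemiluminescence. Gain of signal fitted against DMSO; cytotoxicity flagged from phase-contrast morphology.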

[2] = read-out: xenobiotic metabolism (CYP1A2), CYP1A2 (gene 1544); assay: CLD_CYP1A2_24hr: CellzDirect (CLD) Gene Expression Assay for xenobiotic metabolism (CYP1A2) at 24 hours (AID 2283683)
Procedure, shortened: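 Primary human hepatocytes from two donor preparations dosed daily with multiple concentrations of chemical, 0.2% DMSO vehicle. CYP1A2 mRNA at 24 h quantified by qNPA chemiluminescence; gain of signal analyzed relative to DMSO. Cytotoxicity flagged by phase-contrast morphology.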

[3] = read-out: ABC Transporter (ABCB1), ABCB1 (gene 5243); assay: CLD_ABCB1_24hr: CellzDirect (CLD) Gene Expression Assay for ABC Transporter (ABCB1) at 24 hours (AID 2283684);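 for AC50: potency for increase in ABCB1 mRNA relative to DMSO vehicle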
Procedure, shortened: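 Primary human hepatocytes, two donor preparations, dosed daily with fresh solutions; vehicle 0.2% DMSO; harvested at 24 h. ABCB1 mRNA measured by quantitative nuclease protection assay (chemiluminescence); morphology-based cytotoxicity annotated.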

[4] = read-out: Cytochrome P450 2B6 (Homo sapiens) (UniProt P20813); assay: CLD_CYP2B6_24hr: CellzDirect (CLD) Gene Expression Assay for xenobiotic metabolism (CYP2B6) at 24 hours (AID 2283686)
Procedure, shortened: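 Primary human hepatocytes dosed daily for two days with fresh solutions, harvested at 24 hours; mRNA induction quantified by qNPA chemiluminescence, gain of signal vs 0.2% DMSO vehicle. Cytotoxicity annotated from phase-contrast morphology.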

[5] = read-out: Cytochrome P450 2C19 (Homo sapiens) (UniProt P33261); assay: CLD_CYP2C19_24hr: CellzDirect (CLD) Gene Expression Assay for xenobiotic metabolism (CYP2C19) at 24 hours (AID 2283687);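 note: activity means mRNA induction above DMSO vehicle baseline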
Procedure, shortened: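 Primary human hepatocytes (two donor preparations) dosed daily with fresh test chemical in 0.2% DMSO vehicle; CYP2C19 mRNA induction measured at 24 h by quantitative nuclease protection assay with chemiluminescence, fitted for gain of signal versus DMSO.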

[6] = read-out: Cytochrome P450 3A4 (Homo sapiens) (UniProt P08684); assay: CLD_CYP3A4_24hr: CellzDirect (CLD) Gene Expression Assay for xenobiotic metabolism (CYP3A4) at 24 hours (AID 2283689)
Procedure, shortened: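 Primary human hepatocytes from two donors dosed daily with fresh compound for two days, 0.2% DMSO vehicle. CYP3A4 mRNA at 24 hr by qNPA chemiluminescence; gain-of-signal fit versus DMSO, cytotoxicity flagged by morphology.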

[7] = read-out: organic anion transporter (SLCO1B1), SLCO1B1 (gene 10599); assay: CLD_SLCO1B1_24hr: CellzDirect (CLD) Gene Expression Assay for organic anion transporter (SLCO1B1) at 24 hours (AID 2283690)
Procedure, shortened: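 Primary human hepatocytes (two donor preparations) dosed daily for two days with chemicals at multiple concentrations, 0.2% DMSO vehicle. SLCO1B1 mRNA at 24 h measured by qNPA chemiluminescence; induction fitted relative to DMSO.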

[8] = read-out: Broad substrate specificity ATP-binding cassette transporter ABCG2 (Homo sapiens) (UniProt Q9UNQ0); assay: CLD_ABCG2_24hr: CellzDirect (CLD) Gene Expression Assay for ABC Transporter (ABCG2) at 24 hours (AID 2283685)
Procedure, shortened: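 Primary human hepatocytes were dosed daily with ToxCast chemicals at multiple concentrations (vehicle 0.2% DMSO). ABCG2 mRNA was measured at 24 h by qNPA chemiluminescence; induction was scored as gain of signal versus DMSO.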

[9] = read-out: Cytochrome P450 2C9 (Homo sapiens) (UniProt P11712); assay: CLD_CYP2C9_24hr: CellzDirect (CLD) Gene Expression Assay for xenobiotic metabolism (CYP2C9) at 24 hours (AID 2283688)
Procedure, shortened: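 Primary human hepatocytes from two donor preparations, dosed daily for two days at multiple concentrations; vehicle 0.2% DMSO. CYP2C9 mRNA induction at 24 h measured by qNPA chemiluminescence relative to DMSO; cytotoxicity annotated from morphology.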

Broad substrate specificity ATP-binding cassette transporter ABCG2 (Homo sapiens), sequence (Q9UNQ0 whole entry, looked up): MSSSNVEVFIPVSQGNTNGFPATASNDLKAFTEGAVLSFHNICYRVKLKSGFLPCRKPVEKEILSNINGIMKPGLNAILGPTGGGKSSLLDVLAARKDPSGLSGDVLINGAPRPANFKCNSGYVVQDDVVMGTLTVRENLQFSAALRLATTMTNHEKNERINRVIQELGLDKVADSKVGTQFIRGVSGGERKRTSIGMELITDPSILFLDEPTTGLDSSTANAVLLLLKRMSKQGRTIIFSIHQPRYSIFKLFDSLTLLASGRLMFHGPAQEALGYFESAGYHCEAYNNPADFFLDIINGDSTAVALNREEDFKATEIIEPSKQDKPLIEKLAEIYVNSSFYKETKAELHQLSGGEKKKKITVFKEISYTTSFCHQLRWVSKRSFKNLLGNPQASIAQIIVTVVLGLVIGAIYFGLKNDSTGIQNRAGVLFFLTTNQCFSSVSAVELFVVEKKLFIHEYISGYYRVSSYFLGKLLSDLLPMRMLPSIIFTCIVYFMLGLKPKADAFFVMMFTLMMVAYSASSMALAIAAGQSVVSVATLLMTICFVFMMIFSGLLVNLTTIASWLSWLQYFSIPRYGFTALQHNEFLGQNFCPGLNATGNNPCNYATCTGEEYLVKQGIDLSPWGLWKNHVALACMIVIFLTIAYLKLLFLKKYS
Cytochrome P450 2C19 (Homo sapiens), sequence (P33261 whole entry, looked up): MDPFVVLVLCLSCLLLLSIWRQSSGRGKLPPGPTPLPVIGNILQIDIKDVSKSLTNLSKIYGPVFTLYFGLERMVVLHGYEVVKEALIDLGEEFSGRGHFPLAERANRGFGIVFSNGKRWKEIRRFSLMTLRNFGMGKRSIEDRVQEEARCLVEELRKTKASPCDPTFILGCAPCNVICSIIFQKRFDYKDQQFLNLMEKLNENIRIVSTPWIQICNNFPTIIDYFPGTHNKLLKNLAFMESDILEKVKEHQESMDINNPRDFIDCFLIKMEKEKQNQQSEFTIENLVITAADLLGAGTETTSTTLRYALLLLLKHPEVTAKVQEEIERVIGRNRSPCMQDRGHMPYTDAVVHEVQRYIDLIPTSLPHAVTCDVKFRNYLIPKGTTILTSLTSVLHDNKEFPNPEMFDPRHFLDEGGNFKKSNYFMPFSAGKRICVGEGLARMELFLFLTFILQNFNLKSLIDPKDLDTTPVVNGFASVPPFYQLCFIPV
Cytochrome P450 3A4 (Homo sapiens), sequence (P08684 whole entry, looked up): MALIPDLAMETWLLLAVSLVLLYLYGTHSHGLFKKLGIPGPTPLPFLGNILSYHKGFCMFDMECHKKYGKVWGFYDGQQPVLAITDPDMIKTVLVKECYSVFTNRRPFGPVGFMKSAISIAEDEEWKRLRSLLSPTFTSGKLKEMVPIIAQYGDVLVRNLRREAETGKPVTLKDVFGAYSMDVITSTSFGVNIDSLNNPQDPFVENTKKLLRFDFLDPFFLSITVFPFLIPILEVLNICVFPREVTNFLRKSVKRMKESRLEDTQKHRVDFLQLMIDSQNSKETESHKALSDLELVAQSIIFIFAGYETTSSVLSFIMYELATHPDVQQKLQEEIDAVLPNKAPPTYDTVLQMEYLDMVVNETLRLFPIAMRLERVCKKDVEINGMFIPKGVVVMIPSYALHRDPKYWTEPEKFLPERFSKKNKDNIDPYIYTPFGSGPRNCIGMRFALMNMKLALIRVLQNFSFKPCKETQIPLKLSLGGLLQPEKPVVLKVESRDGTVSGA

For `CC1(C)CON(Cc2ccccc2Cl)C1=O`, the outcome [1] was “inactive”, the outcome [2] was “inactive” and the outcome [3] was “inactive”. The AC50 [4] was 20 µM (active), the outcome [5] was “inactive” and the AC50 [6] was 20 µM (active). For the same compound, the outcome [7] was “inactive”.

For `Nc1cnn(-c2ccccc2)c(=O)c1Cl`, the outcome [1] was “inactive”, the AC50 [2] was 5.8 µM (active) and the outcome [8] was “inactive”. For the same compound, the outcome [4] was “inactive” and the outcome [9] was “inactive”.

For `COC(=O)NS(=O)(=O)c1ccc(N)cc1`, the outcome [1] was “inactive”, the outcome [4] was “inactive” and the outcome [5] was “inactive”. For the same compound, the outcome [7] was “inactive”.

In the case of `CC(C)N1C(=O)c2ccccc2NS1(=O)=O`, the AC50 [1] is reported as 0.00735 µM (active), the outcome [3] is reported as “inactive” and the outcome [4] is reported as “inactive”. The outcome [5] was “inactive”.

`C=C(C)CN(CC)c1c([N+](=O)[O-])cc(C(F)(F)F)cc1[N+](=O)[O-]` was tested, and the outcome [1] was “inactive”, the outcome [2] was “inactive” and the outcome [4] was “inactive”. For the same compound, the outcome [5] was “inactive”, the outcome [9] was “inactive” and the AC50 [6] was 5.33 µM (active).

For `CCNC(=O)NC(=O)C(C#N)=NOC`, the outcome [1] was “inactive”, the outcome [3] was “inactive” and the outcome [5] was “inactive”. The outcome [9] was “inactive” and the outcome [7] was “inactive”.

For `CCN(CC)C(=O)C(C)Oc1cccc2ccccc12` (centres undefined), the AC50 [2] was 8.79 µM (active), the outcome [4] was “inactive” and the outcome [5] was “inactive”. The outcome [9] was “inactive”.

`O=C(O)c1c(Cl)ccc2cc(Cl)cnc12` was tested, and the outcome [2] was “inactive”, the outcome [8] was “inactive” and the outcome [4] was “inactive”. For the same compound, the outcome [5] was “inactive”, the outcome [9] was “inactive” and the outcome [7] was “inactive”.

In the case of `Cc1cnc(C2=NC(C)(C(C)C)C(=O)N2)c(C(=O)O)c1` (centres undefined), the outcome [1] is reported as “inactive”, the outcome [2] is reported as “inactive” and the outcome [3] is reported as “inactive”. For the same compound, the outcome [8] was “inactive”, the outcome [4] was “inactive” and the outcome [5] was “inactive”. For the same compound, the outcome [9] was “inactive” and the outcome [7] was “inactive”.

For `CCN(CC)c1nc(C)cc(OP(=S)(OC)OC)n1`, the outcome [1] was “inactive”, the AC50 [2] was 3.97 µM (active) and the AC50 [4] was 0.902 µM (active).

With `CC1(C)C(C(=O)OC(C#N)c2cccc(Oc3ccccc3)c2)C1(C)C` (centres undefined) the outcome [1] was “inactive”, the AC50 [2] was 20 µM (active) and the outcome [3] was “inactive”. For the same compound, the AC50 [4] was 4.44 µM (active), the outcome [9] was “inactive” and the AC50 [6] was 13 µM (active).

In the case of `CCSC(=O)N1CCCCCC1`, the outcome [1] is reported as “inactive”, the AC50 [4] is reported as 0.302 µM (active) and the outcome [5] is reported as “inactive”. The outcome [9] was “inactive”.

With `Clc1cccc(C(Cl)(Cl)Cl)n1` the outcome [1] was “inactive”, the AC50 [4] was 0.325 µM (active) and the outcome [5] was “inactive”. The outcome [9] was “inactive” and the outcome [7] was “inactive”.

`Cn1c(-c2ccccc2)cc(-c2ccccc2)[n+]1C` was tested, and the outcome [1] was “inactive”, the outcome [8] was “inactive” and the outcome [6] was “inactive”.

`O=C(Nc1ccccc1-c1ccc(Cl)cc1)c1cccnc1Cl` was tested, and the outcome [1] was “inactive” and the AC50 [4] was 0.427 µM (active).

`O=c1n(Cl)c(=O)n(Cl)c(=O)n1Cl` was tested, and the outcome [1] was “inactive”, the AC50 [2] was 3.33 µM (active) and the outcome [4] was “inactive”. The outcome [5] was “inactive”, the outcome [9] was “inactive” and the outcome [7] was “inactive”.

`CCC(C)n1c(=O)[nH]c(C)c(Br)c1=O` (centres undefined) was tested, and the outcome [1] was “inactive”, the AC50 [4] was 1.56 µM (active) and the outcome [6] was “inactive”.

With `CS(=O)(=O)c1cc(C(F)(F)F)ccc1C(=O)c1cnoc1C1CC1` the AC50 [1] was 3.97 µM (active), the AC50 [4] was 6.01 µM (active) and the outcome [5] was “inactive”. For the same compound, the outcome [7] was “inactive”.

In the case of `CCOC(=O)C(C)OC(=O)c1cc(Oc2ccc(C(F)(F)F)cc2Cl)ccc1[N+](=O)[O-]` (centres undefined), the AC50 [1] is reported as 0.0241 µM (active) and the AC50 [4] is reported as 10.3 µM (active).

In the case of `CCOc1cc(C(C)(C)C)ccc1C1COC(c2c(F)cccc2F)=N1` (centres undefined), the outcome [1] is reported as “inactive”, the AC50 [4] is reported as 1.9 µM (active) and the outcome [9] is reported as “inactive”.

In the case of `COCC(=O)N(c1c(C)cccc1C)C(C)C(=O)OC` (centres undefined), the outcome [1] is reported as “inactive”, the AC50 [4] is reported as 4.09 µM (active) and the outcome [5] is reported as “inactive”. For the same compound, the outcome [9] was “inactive” and the outcome [7] was “inactive”.

With `CCNP(=S)(OC)O/C(C)=C/C(=O)OC(C)C` (centres undefined) the outcome [1] was “inactive”, the AC50 [4] was 0.981 µM (active) and the outcome [9] was “inactive”.

`CCOc1nc(F)cc2nc(S(=O)(=O)Nc3c(Cl)cccc3Cl)nn12` was tested, and the outcome [1] was “inactive”, the AC50 [4] was 6.27 µM (active) and the outcome [9] was “inactive”.

With `COc1ccc(-c2ccccc2)cc1NNC(=O)OC(C)C` the outcome [1] was “inactive”, the outcome [3] was “inactive” and the outcome [8] was “inactive”. The AC50 [4] was 4.09 µM (active) and the outcome [6] was “inactive”.

`N#Cc1c[nH]cc1-c1cccc2c1OC(F)(F)O2` was tested, and the outcome [1] was “inactive” and the AC50 [4] was 3.97 µM (active).

For `CSC(=O)c1c(C(F)F)nc(C(F)(F)F)c(C(=O)SC)c1CC(C)C`, the outcome [1] was “inactive”, the AC50 [2] was 5.33 µM (active) and the outcome [8] was “inactive”. The AC50 [4] was 1.22 µM (active), the outcome [5] was “inactive” and the outcome [9] was “inactive”. The outcome [7] was “inactive”.

With `CCCN(CC)CC1COC2(CCC(C(C)(C)C)CC2)O1` (centres undefined) the outcome [1] was “inactive”, the outcome [3] was “inactive” and the AC50 [4] was 9.21 µM (active). The outcome [5] was “inactive” and the outcome [7] was “inactive”.

In the case of `CCOP(=O)(OCC)Oc1nc(Cl)c(Cl)cc1Cl`, the AC50 [2] is reported as 3.42 µM (active), the outcome [8] is reported as “inactive” and the AC50 [4] is reported as 0.405 µM (active). The outcome [9] was “inactive” and the outcome [7] was “inactive”.

With `C=CCOC(=O)C(C)(C)OC(=O)c1cc(-n2c(=O)cc(C(F)(F)F)n(C)c2=O)ccc1Cl` the outcome [1] was “inactive”, the outcome [3] was “inactive” and the AC50 [4] was 0.173 µM (active). For the same compound, the outcome [5] was “inactive” and the outcome [9] was “inactive”.

With `CC1(C)C(C=C(Cl)Cl)C1C(=O)OC(C#N)c1cccc(Oc2ccccc2)c1` (centres undefined) the outcome [1] was “inactive”, the AC50 [4] was 4.4 µM (active) and the outcome [5] was “inactive”. For the same compound, the outcome [9] was “inactive”.

`Cc1ccc(N=CN(C)C=Nc2ccc(C)cc2C)c(C)c1` was tested, and the outcome [1] was “inactive”, the outcome [2] was “inactive” and the AC50 [3] was 28.2 µM (active). The outcome [4] was “inactive” and the outcome [7] was “inactive”.
